# From PubChem BioAssay
# Efflux pump mplx = inhibitors of Candida efflux pumps in yeast, primary screen, S. cerevisiae, Nile Red, multiplex | S. cerevisiae Candida pump triplex | inhibition, % at 10 µM | actives 0.44% (n = 330,000) | AID 485275, 2010;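 active = plate passing quality check with inhibition over a set limit, or well fluorescence over plate mean plus 4 SD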;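 also: Nile Red retained in pooled yeast measured as flow cytometry median fluorescence; 0% = buffer negative control and 100% = Enniatin B positive control; higher means more Nile Red kept so more efflux inhibition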
# Rtt109 Vps75 = inhibitors of C. albicans Rtt109/Vps75 HAT, primary screen, biochemical, ThioGlo CoA-SH fluorescence, plate reader | purified Rtt109/Vps75, 4 h | inhibition, % at 34.9 µM | actives 0.16% (n = 330,000) | Histone acetyltransferase RTT109 (Candida albicans (strain SC5314 / ATCC MYA-2876)), …;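 active = inhibition of at least 50% in every replicate; inconclusive = best replicate reaches 50% inhibition but some replicates fall short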
# GRK2 aptamer HTS = compounds blocking aptamer binding on GRK2 – biochemical, human GRK2, bead flow cytometry, HTS, primary screen | Beta-adrenergic receptor kinase 1 (Homo sapiens), P25098 | FAM-aptamer displacement from GRK2 | actives 0.59% (n = 330,000) | inhibition of aptamer binding, % at 10 µM;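 active = inhibition of aptamer binding above 40%, roughly 3 SD of noise, on plates passing a quality check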;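 also: median bead fluorescence of bound FAM aptamer so fluorescent compounds give negative values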
# Target sequence (P25098 whole entry, looked up): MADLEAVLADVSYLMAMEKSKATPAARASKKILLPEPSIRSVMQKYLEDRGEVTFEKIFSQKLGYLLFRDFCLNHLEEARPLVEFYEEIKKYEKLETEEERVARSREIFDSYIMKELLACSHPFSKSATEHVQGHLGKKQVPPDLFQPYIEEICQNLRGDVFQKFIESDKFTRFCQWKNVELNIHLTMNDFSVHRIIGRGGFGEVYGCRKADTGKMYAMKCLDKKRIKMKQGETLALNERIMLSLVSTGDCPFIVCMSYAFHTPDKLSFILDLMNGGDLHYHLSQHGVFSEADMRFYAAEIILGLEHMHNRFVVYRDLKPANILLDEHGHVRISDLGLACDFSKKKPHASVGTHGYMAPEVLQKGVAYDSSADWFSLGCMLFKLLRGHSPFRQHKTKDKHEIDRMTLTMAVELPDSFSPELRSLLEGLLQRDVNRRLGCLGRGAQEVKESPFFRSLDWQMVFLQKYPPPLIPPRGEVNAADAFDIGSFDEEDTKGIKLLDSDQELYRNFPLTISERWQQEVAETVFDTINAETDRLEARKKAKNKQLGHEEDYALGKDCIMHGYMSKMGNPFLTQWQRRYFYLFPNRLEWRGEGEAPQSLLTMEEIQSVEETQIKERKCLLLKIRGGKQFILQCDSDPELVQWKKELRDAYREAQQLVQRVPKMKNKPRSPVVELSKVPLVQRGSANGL
# ALR H2O2 inh = inhibitors of human ALR sulfhydryl oxidase, primary screen, biochemical, H2O2 detection, HRP-luminol luminescence, single point | purified ALR, DTT oxidation | inhibition, % (concentration not given with the values) | FAD-linked sulfhydryl oxidase ALR (Homo sapiens), P55789 | actives 3.8% (n = 290,000);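 active = mean replicate inhibition above about 79%, with every replicate also reaching it, limit read from the data; inconclusive = only one of the two criteria met; inactive = mean below limit and not every replicate reaching it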
# HDAC3 inhib = HDAC3 deacetylase inhibitors, primary screen, biochemical, fluorescence, cell-free homogeneous | recombinant HDAC3, fluorogenic peptide/trypsin coupled | inhibition, % at 8.3 µM | Histone deacetylase 3 (Homo sapiens), O15379 | actives 0.15% (n = 320,000); in the data active = inhibition above about 26%, passing the limit was not always enough; inconclusive = no clear call, values can overlap the other calls
# Rce1 inhib = yeast Rce1p protease inhibitors, primary screen, biochemical, fluorescence, cell-free homogeneous; CAAX prenyl protease 2 (Saccharomyces cerevisiae (strain ATCC 204508 / S288c)), Q03530; yeast membranes, quenched prenylated peptide cleavage fluorescence; calls only; actives 0.27% (n = 290,000);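 active = fall in fluorescence gain of 50% or more versus controls, with final raw signal at or below 3038400; inconclusive = same 50% fall but final raw signal above 3038400; inactive = fall in fluorescence gain under 50%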;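 also: plate controls were neutral control wells for no effect and wells lacking membranes for full effect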
# Numbers without * were called inactive; i = inactive; ? = inconclusive; . = no result shown; + = active, no number. Rows were chosen to be rich in hits. Some 4.5% of all compounds tested hit in one or more screens of this group.
SMILES,Efflux pump mplx,Rtt109 Vps75,GRK2 aptamer HTS,ALR H2O2 inh,HDAC3 inhib,Rce1 inhib
CC(C(=O)Nc1ccc2c(c1)OCO2)N1CCC(N2CCCCC2)CC1 (stereo not drawn),0,2,0,-3,-3,.
CC(=O)Nc1cccc(-c2csc(N)n2)c1,0,3,0,98*,-6,i
COc1cc(NS(=O)(=O)c2ccc(NC(=O)/C=C/c3ccc([N+](=O)[O-])cc3)cc2)ncn1,0,5,1,-5,2,i
Cc1ccccc1-c1nc(CS(=O)(=O)CC(=O)NCCN2CCOCC2)c(C)o1,0,-1,0,22,8,i
CCOc1cc(/C=N/n2cnnc2)ccc1O,0,2,0,99*,5,i
COC(=O)C1CSC(C(=O)OC)N1C(=O)CN1CCN(c2ccccc2)CC1 (stereo not drawn),0,0,0,91*,0,i
CCn1nc([N+](=O)[O-])c2c(-c3nc4ccccc4o3)c(N)n(CCCOC)c2c1=O,0,4,0,57,-10,i
Nc1nc(SCC(=O)N2CCN(c3ccc(F)cc3)CC2)n[nH]1,0,9,0,94*,-3,.
CCN(C(=O)COC(=O)/C=C/c1ccc(F)cc1)C1CCCCC1,0,3,0,-3,2,.
O=C(Cc1csc(-c2ccccc2)n1)NCC(=O)Nc1ccc(F)c(F)c1F,0,-5,0,19,7,.
COc1ccc(C(=O)NC(=S)N2CC(C)OC(C)C2)cc1OC (stereo not drawn),0,2,56*,-26,9,i
COc1ccc(CNC(=O)CS(=O)Cc2nc(-c3ccc(OC)c(OC)c3)oc2C)cc1 (stereo not drawn),-1,17,0,99*,-5,i
C=CCn1c(C)nc2c(cnn2-c2ccccc2)c1=O,0,-2,0,3,7,i
COc1ccc(C(=O)Nc2cc(OC)c(NC(=O)c3ccco3)cc2OC)cc1,0,57*,2,-37,2,i
C=CCN1C(=O)C(CC(=O)Nc2ccc(OCCC)cc2)N(CCCN2CCN(Cc3ccccc3)CC2)C1=S (stereo not drawn),1,11,0,-2,4,i
O=C(O)Cc1ccc(NC(=O)Nc2ccc3c(c2)OCO3)cc1,0,40,0,-18,-5,i
CC12CCC3c4ccc(OCC(=O)O)cc4CCC3C1CCC2=O (stereo not drawn),.,-9,.,.,.,.
O=c1oc(-c2ccccc2Br)nc2ccccc12,0,-14,0,9,44*,i
OCC1CCCN(C(=S)Nc2ccc(Nc3ccccc3)cc2)C1 (stereo not drawn),0,18,0,100*,-1,i
Fc1ccc(CNc2ccc(N3CCN(Cc4ccccc4)CC3)cc2)cc1,0,3,0,89*,2,i
C=C(C)CSc1[nH]c(=O)cc(C)c1C#N,0,6,1,7,-1,i
O=[N+]([O-])c1cccc(CN2CCN(c3cccc4[nH]ccc34)CC2)c1,0,6,0,99*,0,i
CCOC(=O)N/N=C/c1ccc(F)cc1,0,5,0,16,-7,i
Cc1oc(-c2cccc(Cl)c2)nc1CN1CCC(C(=O)NCCCN2CC(C)CC(C)C2)CC1 (stereo not drawn),0,2,0,-4,3,i
COc1ccc(N(CC(=O)NCc2cccs2)S(=O)(=O)c2cccc(C)c2)cc1,.,0,.,.,.,.
COc1cc(/C=C2\SC(=S)N(CC(=O)O)C2=O)ccc1OC(=O)c1ccco1,0,11,3,99*,20,i
Cc1ccc(NC(=O)CSC2=C(C#N)C(c3ccco3)CC(=O)N2)cc1 (stereo not drawn),0,23,0,99*,3,i
CC1(C2CC(C(F)(F)F)n3nc(C(=O)O)cc3N2)CC1 (stereo not drawn),0,3,0,3,5,i
